A selection: hits, their analogues and other compounds. The true share with any hit is near 10%.
HEK293 tox: HEK 293 cell cytotoxicity; HEK 293 viability, ATP luminescence (CellTiter-Glo), 48-72 h; Potency, µM (top dose mostly 115 µM), for inactives: at the top dose activity change, negative = cytotoxicity, actives largely listed as inhibitors; actives 6.6% (n = 94,000); AID 1345083; further: nearly all actives have a fitted effect of over 60% in size
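Cytotoxicity was scored by loss of ATP-coupled luminescence (CellTiter-Glo) in HEK 293 cells. Compound treatment ran 48 or 72 hr at 37 degree Celsius, 5% CO2, 95% humidity.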
Luciferase inh: Photinus pyralis luciferase inhibition; P08659; purified P. pyralis luciferase, luminescence, biochemical; Potency, µM (doses to about 115 µM), usual class: inhibitors; actives 2.5% (n = 76,000); AID 1347043; further: nearly all actives have a fitted effect of over 65% in size
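FLuc 10nM, D-luciferin 10uM, ATP 10uM, Mg acetate 10mM, Tris acetate pH 7.5, Tween/BSA; cpd qHTS; enzyme added last; CCD luminescence.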
GPT2 inhibitor: GPT2 alanine aminotransferase inhibition; Recombinant GPT2, coupled pyruvate oxidase/HRP Amplex Red fluorescence; Potency, µM (highest dose often 57.7 µM), without a hit: top-dose activity change, negative = inhibition, usual class: inhibitors; actives 0.25% (n = 100,000); AID 1671188; further: nearly all actives have a fitted effect of over 60% in size
Target sequence (Q8TD30 whole entry, looked up): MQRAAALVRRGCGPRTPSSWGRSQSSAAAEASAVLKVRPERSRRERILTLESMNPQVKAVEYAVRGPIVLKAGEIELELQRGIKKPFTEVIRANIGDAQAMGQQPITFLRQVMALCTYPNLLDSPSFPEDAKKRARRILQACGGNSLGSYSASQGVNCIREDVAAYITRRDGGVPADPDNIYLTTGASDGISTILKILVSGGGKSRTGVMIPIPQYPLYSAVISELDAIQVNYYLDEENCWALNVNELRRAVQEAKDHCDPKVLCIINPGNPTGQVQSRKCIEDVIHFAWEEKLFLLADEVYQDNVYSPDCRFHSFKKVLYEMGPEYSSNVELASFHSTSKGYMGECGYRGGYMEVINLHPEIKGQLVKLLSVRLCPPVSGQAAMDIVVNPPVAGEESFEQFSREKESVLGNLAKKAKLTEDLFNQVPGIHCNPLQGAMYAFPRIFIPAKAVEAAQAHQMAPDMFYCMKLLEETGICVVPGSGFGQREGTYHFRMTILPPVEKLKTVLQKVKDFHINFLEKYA
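Recombinant GPT2 (10ng/uL) with 250uM a-KG and 2mM L-alanine, 30 min at room temperature, in HEPES pH 7.5 buffer. Pyruvate detected by pyruvate oxidase/HRP/Amplex Red fluorescence after 30 min in the dark; AOA (50uM) as positive control.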
NIH3T3 tox: kills NIH 3T3 cells; NIH 3T3 viability, CellTiter-Glo ATP luminescence, 48-72 h; Potency, µM (titrated, usually from 96.7 µM), for the others: top-dose activity change, negative = cytotoxicity, most hits filed as inhibitors; actives 4.3% (n = 94,000); further: nearly all actives have a fitted effect of over 55% in size
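Cytotoxicity is measured as loss of cellular ATP: NIH 3T3 cells (400/well) are exposed to compound for 48 or 72 hr at 37 °C, then CellTiter-Glo luminescence is imaged after 10 min at room temperature.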
NPR1 antag: human Npr1 receptor antagonism | P16066 | HEK293 hNpr1 GloSensor cGMP, ANP-stimulated luminescence | Potency, µM (highest dose often 46.3 µM), for inactives: top-dose activity change, negative = inhibition, hits mostly inhibitors | actives 1.6% (n = 76,000); calls by dose curve; further: nearly all actives have a fitted effect of over 60% in size
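HEK293 cells stably expressing human Npr1 and cGMP GloSensor pGS-40F, loaded 2 h with 2% GloSensor reagent, given compound 30 min at room temperature. Luminescence read before and 20 min after 0.1 nM hNppA.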
An asterisk follows results filed as active; i = inactive; ? = inconclusive; · = no result given; [ ] = remark or other dose. Unless noted, the call rests on the fitted dose curve; in most records, active means well fitted curve in the direction sought with a large enough effect; inconclusive means small, poorly fitted or top-dose-only effect, or another doubt; inactive means no such curve, though single readings can be large; an effect the other way counts as inactive or inconclusive. On the % scale 0 is the no-effect control and ±100 the full control effect; potency means the concentration at half of the fitted maximal effect.

SMILES | HEK293 tox | Luciferase inh | GPT2 inhibitor | NIH3T3 tox | NPR1 antag
Cc1oc(-c2cccc(Oc3ccccc3)c2)nc1CN1CC[C@H](N(C)C)C1 | ? | i | i | 79.4µM* | 10.6%
Cc1ccc(-c2ccc3nnc(CNC(=O)c4cc(F)ccc4Cl)n3n2)cc1 | 31.6µM* | i | i | ? | -0.4%
O=C(Cc1ccc(N(Cc2ccccc2)C(=O)c2ccco2)cc1)NCCc1ccccc1 | 50.1µM* | i | i | ? | -5.6%
CC(C)C[C@@H]1N[C@H](C(=O)NCCOc2ccccc2)Cc2c[nH]c3cccc1c23 | ? | i | -17.8%[88.5 µM] | 28.2µM* | -28.9%[70.6 µM]
Cc1csc(NC(=O)C2CC(=O)N(c3n[nH]c4ccccc34)C2)n1 (centres undefined) | -19.4% | i | -10.9% | -11.1% | -0.5%
Cc1ccc(NC(=O)Cn2c(-c3ccccc3)nc(C)c(CCO)c2=O)cc1Cl | ? | i | 4.1% | 28.2µM* | -15.2%
CCOC(=O)c1ccc(O)c(O)c1 | · | · | 28.2µM* | · | ·
C=CCNC(=O)c1coc(COc2ccc3c(c2)C(c2ccc(C)cc2)N(C(=O)C2CC2)CC3)n1 (centres undefined) | ? | i | -13.2% | ? | -19.9%
CN(Cc1ccc(F)cc1)c1ccc2ncc(Nc3cccc(N[S+](C)(=O)[O-])c3)n2n1 | 35.5µM* | i | -9.0% | 31.6µM* | ?
Cc1ccc(OCC(=O)NC2CCN(c3cc(-c4ccccc4)[nH]n3)CC2)cc1 | -18.5% | i | i | -31.1% | -23.4%
CC1(C)C[C@H]2C[C@@H](O)[C@H](N3CCN(c4cccc(Cl)c4)CC3)[C@]2(O)CO1 | ? | · | i | -21.0%[46.1 µM] | ·
O=C(NC1CCCN(c2cc(-c3ccc(Cl)cc3)[nH]n2)C1)c1ccc(Br)o1 (centres undefined) | 44.7µM* | i | -10.1% | ? | -25.4%
O=C1COCC2(CN(Cc3ccc4c(c3)CCO4)C2)CN1Cc1ccccc1 | ? | i | -4.1%[88.5 µM] | -9.1%[138 µM] | -16.4%[70.6 µM]
CC(C)C[C@@H]1N[C@H](C(=O)NCCOc2ccccc2)Cc2cn(C)c3cccc1c23 | 39.8µM* | i | ? | 31.6µM* | -22.3%[70.6 µM]
O=C(Cc1ccccc1)NCc1ccnc2[nH]ccc12 | -2.6%[172 µM] | 35.5µM* | i | -5.5%[138 µM] | -14.9%[70.6 µM]
COc1ccc(Cn2c(=O)c(C(=O)Nc3ccc(F)cc3)nc3cccnc32)cc1 | i | · | i | -12.4% | ·
c1cncc(Nc2cc3c(cn2)CN(Cc2ccsc2)CCN3)c1 | ? | 20µM* | 0.5%[88.5 µM] | ? | -3.7%[70.6 µM]
CCCc1cc(N2CCC(NCc3cc(F)c(F)c(F)c3)CC2)nc(C)n1 | 50.1µM* | i | 3.5% | ? | 8.1%
CCc1noc(CC2CCOC3(CCN(S(=O)(=O)c4ccc(Cl)cc4)CC3)C2)n1 (centres undefined) | ? | i | 3.3% | ? | ?
O=C(NCc1cccs1)c1ccc2nnc(-c3ccc(OC(F)(F)F)cc3)n2c1 | ? | · | i | ? | ·
O=C(c1ccccc1F)N1CCC(C(=O)N2CCC(c3nc4ncccc4[nH]3)CC2)CC1 | -0.9% | · | i | -11.4% | ·
Cc1nn2c(c1-c1cccnc1N1CCOCC1)N(Cc1ccc3c(c1)CCO3)CCC2 | -23.4%[172 µM] | i | 4.8%[88.5 µM] | 44.7µM* | -18.7%[70.6 µM]
O=C(CN1CCCc2nc(C3CC3)ncc2C1=O)NCc1ccccn1 | i | · | i | -12.3% | ·
CNC(=O)c1cc(C2CC2)nc2c1c(C1CCCN1C(=O)c1c(C)noc1C)nn2C (centres undefined) | -11.0% | · | · | -11.8% | ·
O=c1c2nc(Nc3cccc(F)c3)ccc2ncn1Cc1ccccc1 | 79.4µM* | ? | -1.6%[88.5 µM] | ? | -19.0%[70.6 µM]
